# Test results published in ChEMBL document CHEMBL3433997, “St. Jude Leishmania screening dataset” (2016).
# Key:
# Type in all cases: functional
# [1] = biological target: Solute carrier family 2, facilitated glucose transporter member 1 (Homo sapiens) (UniProt P11166); assay: ST_JUDE_LEISH: Cytotoxicity at 2uM final concentration against transgenic Leishmania Mexicana promastigotes LmGLUT1 that are glucose transport deficient and complemented with the human glucose transporter GLUT1. Activity is measured by DNA content using SYBR green in vitro
# Sequence of Solute carrier family 2, facilitated glucose transporter member 1 (Homo sapiens) (P11166 whole entry): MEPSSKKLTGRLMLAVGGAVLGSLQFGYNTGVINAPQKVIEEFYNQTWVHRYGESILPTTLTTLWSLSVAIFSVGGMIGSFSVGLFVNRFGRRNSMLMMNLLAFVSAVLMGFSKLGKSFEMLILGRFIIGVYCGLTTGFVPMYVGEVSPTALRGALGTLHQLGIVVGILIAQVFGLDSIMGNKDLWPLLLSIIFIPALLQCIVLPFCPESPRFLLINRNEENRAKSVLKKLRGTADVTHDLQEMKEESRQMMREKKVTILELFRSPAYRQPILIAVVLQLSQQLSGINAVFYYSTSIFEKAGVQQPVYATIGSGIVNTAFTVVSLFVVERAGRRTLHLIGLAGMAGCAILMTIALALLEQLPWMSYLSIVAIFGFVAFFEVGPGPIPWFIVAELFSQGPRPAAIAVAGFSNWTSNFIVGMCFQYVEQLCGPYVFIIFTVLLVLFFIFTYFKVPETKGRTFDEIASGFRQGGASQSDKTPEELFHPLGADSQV
# [2] = biological target: Hexose transporter 1 (Plasmodium falciparum) (UniProt O97467); assay: ST_JUDE_LEISH: Cytotoxicity at 2uM final concentration against transgenic Leishmania Mexicana promastigotes LmPfHT that are glucose transport deficient and complemented with the Plasmodium falciparum hexose transporter. Activity is measured by DNA content using SYBR green in vitro
# [3] = biological target: Glucose transporter (Leishmania mexicana) (UniProt O61059); assay: ST_JUDE_LEISH: Cytotoxicity at 2uM final concentration against transgenic Leishmania Mexicana promastigotes LmGT2 that are glucose transport deficient and complemented with the L. Mexicana glucose transporter 2. Activity is measured by DNA content using SYBR green in vitro
SMILES,inhibition [1] [%],inhibition [2] [%],inhibition [3] [%]
COc1ccc2nc(-c3ccccc3)cc(NCCCNc3cc(-c4ccccc4)nc4ccc(OC)cc34)c2c1,3.06,2.6,0.67
COc1cccc(C(=O)Nc2ccc(Nc3nc(C)cc(N(C)C)n3)cc2)c1OC,2.81,4.32,1
CN1CCC[C@H]1COc1ccc(CN2CC[C@H](NC(=O)c3ccc(Cl)c(Cl)c3)C2)cc1Br,2.61,2.26,1.89
CCOc1cc2ncnc(Nc3ccc(OCc4c(F)cccc4F)c(OC)c3)c2cc1OCC,4.53,2.29,0.2
Cc1cc(F)ccc1[C@H]1C[C@H](N2CCOCC2)CCN1C(=O)N(C)[C@@H](C)c1cc(C(F)(F)F)cc(C(F)(F)F)c1,0.71,0.17,-0.74
CCNc1cc(C(=O)N[C@@H](Cc2ccccc2)[C@H](O)CNC(C)CCCC(C)C)cc(N2CCCS2(=O)=O)c1 (some centres undefined),2.83,1.89,2.08
FC(F)(F)c1ccc(-c2cncc(-c3ccc(C(F)(F)F)cc3)n2)cc1,-1.94,-1.14,-1.64
CCOC(=O)CCCOc1c(OC)cc(Cc2cnc(N)nc2N)cc1OC,-1.3,-0.68,-2.34
Oc1ccc2ccccc2c1CNCCC1CCCCC1,0.07,0.52,1.73
CCOc1ccc2ccccc2c1C(=O)Nc1cc(C)nn1-c1nc(C)cc(=O)[nH]1,49.6,44.4,20.4
O=c1c2ccccc2[nH]c2cc(Cl)ccc12,5.11,7.05,0.77
O=C(Cc1cccnc1)N(Cc1ccc(-c2ccc(CNCc3cccnc3)cn2)cc1)C1CCN(Cc2ccccc2)CC1,-1.34,-0.95,-1.68
COc1ccc(-c2ccc(NC(=O)c3cccc(F)c3)cc2)cc1CN1CCCN(C)CC1,4.26,2.56,-2.3
Cc1cc(N[C@@H](CC(C)C)C(=O)NCCOc2ccccc2)nc(NCCOc2ccccc2)n1,3.79,1.16,17.1
CCCCCN1CCCC1CNS(=O)(=O)c1cccc(C(=O)Nc2cccc(C#N)c2)c1 (centres undefined),2.62,4.82,3.88
Cc1ccc(CNC(=O)c2cc3c(=O)n4cccc(C)c4nc3n(CCN3CCOCC3)c2=N)cc1,-0.35,1,1.48
CN1CCN(c2ccc(-c3nc4ccc(OCc5cc(Cl)cc(Cl)c5)c(C(N)=O)c4[nH]3)cc2)CC1,1.82,5.73,0.86

SMILES,inhibition [1] [%],inhibition [2] [%],inhibition [3] [%]
O=C(/C=C/c1ccc(Cl)c(Cl)c1)NCCCCCN1CCC(NC(=O)Nc2ccc(F)c(F)c2)CC1,-1.34,-0.67,-2.11
CCc1ccc(C2CCN(CCCCNC(=O)c3ccc(NC(=O)c4ccc(Cl)cc4)cc3)CC2)cc1,-0.05,0.38,0.05
CC(=O)Oc1c(C2CCN(CCCCNC(=O)c3ccc(NC(=O)c4ccc(Cl)cc4)cc3)CC2)ccc2c1CCCC2,4.86,6.32,3.9
N=C(N)NCC=C(c1ccccc1)c1ccccc1,8.32,5.26,6.35
CC1(C)N=C(N)N=C(N)N1c1ccc(Oc2ccc(Cl)cc2)c(Cl)c1,0.34,-1.08,2.05
O=C(Nc1cccc(-c2csc(-c3ccccc3)n2)c1)c1cccs1,2.64,2.57,0.7
Cc1cccc(CN2CCC(C(=O)Nc3ccc(-c4nc5ccccc5[nH]4)cc3)CC2)n1,2.6,2.69,3.71
CCN(CC)CCCNc1cc[n+]([O-])c2cc3ccccc3cc12,-0.82,-2.45,-1.63
Cc1oc(-c2ccc(Cl)cc2)cc1C(=O)NCCC1CCN(CCCCCNC(=O)/C=C/c2ccc(Cl)c(Cl)c2)CC1,-0.57,-1.53,-2.41
COc1ccc(CC2(c3ccc(F)cc3)N=C(N)N(CCCc3ccccc3)C2=O)cc1 (centres undefined),5.85,5.5,4.39
Cc1cc(F)ccc1Nc1nc(N(C)c2ccccc2)c2cccc(OCCO)c2n1,13.7,11.2,4.48
COc1ccc(Cl)cc1NC(=O)Nc1ccnc2ccccc12,14.6,13.4,6.32
COc1ccc2nccc([C@@H](O)CN3CCC(NC(=O)CCC(=O)c4cc(C(C)(C)C)ccc4OC)CC3)c2c1,5.04,4.7,1.95
COc1ccc(CN(C)Cc2cc(C(C)C)c(C)cc2O)cc1F,2.07,1.85,-2.13
COc1cc(NCC2(CNCc3cn(Cc4ccccc4)c4ccccc34)CCCCC2)nc2ccccc12,-0.66,-0.02,-0.38
CC(=O)Oc1c(C(=O)C2CCC(C(C)(C)C)CC2)c(OC(C)=O)c2ccccc2c1OC(C)=O (centres undefined),8.82,11.5,7.73
